Reference: PubChem BioAssay
For some assays here: Results with a measured potency or affinity are listed apart. Calls of active or inactive are those of the source. No rule for the calls is given here.

target: Plasmodium falciparum protein kinase 6 (PK6, PF3D7_1337100) (UniProt Q8IDW1); test: PfPK6 kinase inhibitors, biochemical, TCAMS library (AID 1159586); conditions: recombinant PfPK6, Kinase-Glo ATP depletion luminescence
Sequence (Q8IDW1 1-305): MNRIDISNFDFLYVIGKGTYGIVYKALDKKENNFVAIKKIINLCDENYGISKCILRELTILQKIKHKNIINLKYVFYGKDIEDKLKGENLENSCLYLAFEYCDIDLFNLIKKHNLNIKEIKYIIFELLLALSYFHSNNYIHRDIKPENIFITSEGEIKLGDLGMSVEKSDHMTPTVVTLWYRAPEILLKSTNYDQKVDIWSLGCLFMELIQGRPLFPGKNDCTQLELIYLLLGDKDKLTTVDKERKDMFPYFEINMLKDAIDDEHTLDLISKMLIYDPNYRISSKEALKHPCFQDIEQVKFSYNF

outcome, inactive:
COc1cc(NCCCCCNc2cc(Cl)nc3ccccc23)nc2ccccc12
FC(F)(F)c1ccc2nc(-c3cccc(-c4cccc(CN5CCN(c6ccncc6)CC5)c4)c3)[nH]c2c1
CN1CCN(CCCN(Cc2csc(-c3ccc(CNCc4ccccc4)cc3)n2)S(=O)(=O)c2ccccc2)CC1
O=S1(=O)NC2(CCN(CCc3ccc(Cl)cc3)CC2)Nc2cc(F)cc(F)c21
O=C(NCCCN1CCCC1=O)c1cnc(N2CCC(Oc3ccccc3)CC2)c(Cl)c1
COc1ccc(C(=O)Nc2cc(Br)c3c(c2)CNCC3)cc1Br
NC(Cc1ccc(Cl)cc1)=NCCN1CCCCCC1
CC1CCCC(NC(=O)CCOc2ccccc2)C1 (stereo not given)
Cc1noc(-c2ccc(NC[C@@H](C)NC[C@H](O)c3cccc(Cl)c3)cc2)n1
COc1ccc(NC(=O)Nc2cccc(-c3ccncc3)c2)cc1N1CCN(C)CC1
Cc1cc(N2CCCN(CC3CCCCC3)CC2)nc(Nc2ccc(Br)cc2)n1
CCCNCc1ccc(-c2ccc(CN(CCOC)C(=O)c3cscn3)cc2)nc1
CC(=O)Nc1ccc(Cl)c(Cl)c1
O=C(Nc1ccc(CN2CCCCC2)cc1)c1ccc(COc2ccc([N+](=O)[O-])cc2)o1
CCOc1ccc(/C=C/C(=O)Nc2cccc3c2CCN(C)C3)cc1
Cc1cc(NN=Cc2ccc(F)cc2)c2cccc(C)c2n1
COc1ccc(CNC(=O)c2cnc3c(O)cccc3c2Nc2cccc(NC(=O)c3ccc(F)cc3)c2)cc1
CCCCOc1cc2[nH]cc(C(=O)OCC)c(=O)c2cc1OCCCC
OC(Cn1ccnc1)(c1ccc(Cl)cc1Cl)C1CCCCC1 (stereo not given)
O=C(c1cccs1)N1CCN(c2ccc([N+](=O)[O-])c(NC3CC3)c2)CC1
CC(=O)Nc1cccc(C(=O)Nc2cccc(-c3ccc(-c4nc5ccc(F)cc5[nH]4)s3)c2)c1
C=C1C[C@@H](n2cnc3c(NC(=O)c4ccccc4)ncnc32)[C@@H](F)[C@@H]1OC(c1ccccc1)(c1ccccc1)c1ccccc1
CS(=O)(=O)Nc1ccc2[nH]cc(C3CCN(CC4CCC(NC(=O)/C=C/c5ccc(Cl)c(Cl)c5)CC4)CC3)c2n1 (stereo not given)
CN1CCN(c2ccnc3ccc(NC(=O)Nc4ccc(-c5ccccc5)cc4)cc23)CC1
CCC[C@@H]([C@@H](CC(C)C)C(=O)N[C@@H](CCCCNC(=O)c1ccccn1)C(=O)Nc1nccs1)N(O)C=O

target: Protein kinase 7 (PK7), Plasmodium falciparum 3D7 (PF3D7_0213400) (UniProt Q7YTF7); test: inhibition of Plasmodium PK7 catalytic activity – biochemical, TCAMS antimalarial set, Kinase-Glo luminescence (AID 1159587); conditions: recombinant PfPK7, Kinase-Glo ATP depletion luminescence
Sequence (Q7YTF7 1-343): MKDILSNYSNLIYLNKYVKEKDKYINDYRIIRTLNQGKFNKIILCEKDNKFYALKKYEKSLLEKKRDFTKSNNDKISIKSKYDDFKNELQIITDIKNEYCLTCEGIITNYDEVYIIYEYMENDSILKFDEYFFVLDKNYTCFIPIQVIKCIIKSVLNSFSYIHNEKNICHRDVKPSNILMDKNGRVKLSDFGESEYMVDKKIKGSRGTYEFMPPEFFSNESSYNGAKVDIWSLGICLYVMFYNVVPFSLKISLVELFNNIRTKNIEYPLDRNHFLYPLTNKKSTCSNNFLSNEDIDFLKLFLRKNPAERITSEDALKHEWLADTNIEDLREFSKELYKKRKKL

outcome, inactive:
CC(C)(C)c1ccc(NC(=O)c2ccc(CN3CCCN(Cc4cccc(Cl)c4)CC3)cc2)cc1
CC1(C)[C@H]2CC[C@@H](CNc3nc(NCCc4cnc[nH]4)nc(Nc4ccc5c(c4)OCO5)n3)[C@@H]1C2
Cc1cc(C2CCN(CCCCNC(=O)c3ccc(NC(=O)c4ccc(Cl)cc4)cc3)CC2)c(C)cc1OCc1ccccn1
Oc1ccc(CCCNc2nc(NCc3ccccc3-c3ccccc3)nc(NC3CCNCC3)n2)cc1
CCC(=Cc1cccc([N+](=O)[O-])c1)C(=O)NCC1CCN(c2nc(N)c3cc(OC)c(OC)cc3n2)CC1
NCCCCc1c(-c2ccc(Cl)c(Cl)c2)[nH]c2ccc(Cl)cc12
CCCCN(C(=O)c1ccccc1C)c1nnc(-c2ccccc2C)s1
Cc1cccc2[nH]c(-c3ccc(-c4cccc(NC(=O)COc5ccccc5C(N)=O)c4)s3)nc12
COc1ccc2nccc([C@@H](O)CN3CCC(NC(=O)c4nc(Cl)c(Cl)c(N)c4Cl)CC3)c2c1
Cc1cc(N2CCCC2)nc(Nc2ccc(NC(=O)c3ccc(Br)o3)cc2)n1
Cn1c(=N)cc(-c2ccc(Br)cc2)c2c(=O)[nH]c(N)nc21
CCC(C)(C)NC(=O)C(c1cccc(OC)c1)N(C(=O)CNC(=O)c1cccs1)c1ccc2c(c1)OCCO2 (stereo not given)
Oc1ccccc1CCNCC1CCc2ccccc2C1 (stereo not given)
COc1ccc2nccc([C@@H](O)CN3CCC(NCc4ccc(OC)c(NC=O)c4)CC3)c2c1
CCCN(Cc1ccc(OCC)cc1)Cc1cc(=O)c2cc(Cl)ccc2[nH]1
COc1cc(NCCCCCNc2cc(Cl)nc3ccccc23)nc2ccccc12
FC(F)(F)c1ccc2nc(-c3cccc(-c4cccc(CN5CCN(c6ccncc6)CC5)c4)c3)[nH]c2c1
CN1CCN(CCCN(Cc2csc(-c3ccc(CNCc4ccccc4)cc3)n2)S(=O)(=O)c2ccccc2)CC1
O=S1(=O)NC2(CCN(CCc3ccc(Cl)cc3)CC2)Nc2cc(F)cc(F)c21
O=C(NCCCN1CCCC1=O)c1cnc(N2CCC(Oc3ccccc3)CC2)c(Cl)c1
COc1ccc(C(=O)Nc2cc(Br)c3c(c2)CNCC3)cc1Br
NC(Cc1ccc(Cl)cc1)=NCCN1CCCCCC1
CC1CCCC(NC(=O)CCOc2ccccc2)C1 (stereo not given)
Cc1noc(-c2ccc(NC[C@@H](C)NC[C@H](O)c3cccc(Cl)c3)cc2)n1
COc1ccc(NC(=O)Nc2cccc(-c3ccncc3)c2)cc1N1CCN(C)CC1
Cc1cc(N2CCCN(CC3CCCCC3)CC2)nc(Nc2ccc(Br)cc2)n1
CCCNCc1ccc(-c2ccc(CN(CCOC)C(=O)c3cscn3)cc2)nc1
CC(=O)Nc1ccc(Cl)c(Cl)c1
O=C(Nc1ccc(CN2CCCCC2)cc1)c1ccc(COc2ccc([N+](=O)[O-])cc2)o1
CCOc1ccc(/C=C/C(=O)Nc2cccc3c2CCN(C)C3)cc1
Cc1cc(NN=Cc2ccc(F)cc2)c2cccc(C)c2n1
COc1ccc(CNC(=O)c2cnc3c(O)cccc3c2Nc2cccc(NC(=O)c3ccc(F)cc3)c2)cc1
CCCCOc1cc2[nH]cc(C(=O)OCC)c(=O)c2cc1OCCCC
OC(Cn1ccnc1)(c1ccc(Cl)cc1Cl)C1CCCCC1 (stereo not given)
O=C(c1cccs1)N1CCN(c2ccc([N+](=O)[O-])c(NC3CC3)c2)CC1
CC(=O)Nc1cccc(C(=O)Nc2cccc(-c3ccc(-c4nc5ccc(F)cc5[nH]4)s3)c2)c1
C=C1C[C@@H](n2cnc3c(NC(=O)c4ccccc4)ncnc32)[C@@H](F)[C@@H]1OC(c1ccccc1)(c1ccccc1)c1ccccc1
CS(=O)(=O)Nc1ccc2[nH]cc(C3CCN(CC4CCC(NC(=O)/C=C/c5ccc(Cl)c(Cl)c5)CC4)CC3)c2n1 (stereo not given)
CN1CCN(c2ccnc3ccc(NC(=O)Nc4ccc(-c5ccccc5)cc4)cc23)CC1
CCC[C@@H]([C@@H](CC(C)C)C(=O)N[C@@H](CCCCNC(=O)c1ccccn1)C(=O)Nc1nccs1)N(O)C=O
